B2AR arrestin: qHTS assay of beta-arrestin-biased ligands of beta2-adrenergic receptor | beta-arrestin recruitment to beta2AR, cell-based reporter | Beta-2 adrenergic receptor (Homo sapiens), P07550 | Potency, µM (titrated, usually from 46.1 µM), actives largely listed as activators | 330,000 tested, 0.02% active; also: nearly all actives have a fitted effect of over 65% in size
Target sequence (P07550 whole entry, looked up): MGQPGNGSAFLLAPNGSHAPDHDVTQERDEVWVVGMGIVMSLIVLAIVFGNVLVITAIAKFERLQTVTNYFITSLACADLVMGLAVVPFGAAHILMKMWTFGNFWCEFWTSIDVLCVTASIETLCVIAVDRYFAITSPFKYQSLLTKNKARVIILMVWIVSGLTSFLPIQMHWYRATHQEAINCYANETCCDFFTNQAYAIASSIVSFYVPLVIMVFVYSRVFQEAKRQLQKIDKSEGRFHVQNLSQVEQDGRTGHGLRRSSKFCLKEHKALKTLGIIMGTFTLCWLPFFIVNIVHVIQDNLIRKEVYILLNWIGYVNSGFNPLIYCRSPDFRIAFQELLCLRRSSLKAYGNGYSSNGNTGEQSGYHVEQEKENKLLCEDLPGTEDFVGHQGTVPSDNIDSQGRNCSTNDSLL
Chronic BCR inh: qHTS Assay to Find Inhibitors of Chronic Active B-Cell Receptor Signaling | ABC-DLBCL IkBa-CBG/CBR reporter, luminescence ratio, 4 h | AID 493014, 2011 | Potency, µM (top dose mostly 46.1 µM), usual class: inhibitors | 340,000 tested, 0.05% active; active = well fitted inhibition curve with a large enough effect in the signal ratio, with a control signal flat, not every such curve was filed as active; inconclusive = small, poorly fitted or top-dose-only effect, or effect the other way, or a change in a side signal; the % refers to the signal ratio
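Doxycycline induced both beetle luciferases in TMD8 lymphoma cells; IKK-driven degradation limits the IkappaBalpha-fused green signal, while red luminescence normalises for cell number and nonspecific effects. Compounds tested up to 46 uM, 4 hrs.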
Anesthetic bind: qHTS Assay for Identification of Novel General Anesthetics. Ferritin light chain (Equus caballus), P02791. apoferritin/1-aminoanthracene competitive binding, fluorescence. Potency, µM (top dose mostly 77.5 µM), usual class: inhibitors. 350,000 tested, 0.074% active. AID 485281, 2010; also: nearly all actives have a fitted effect of over 20% in size
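Horse-spleen apoferritin (10 uM) was mixed with 50% saturated 1-aminoanthracene in PBS, exposed to compounds for 10 min at room temperature, and read for fluorescence (ex 380 nm, em 535 nm). Competitive displacement was fitted with a four-parameter Hill equation.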
Tb PGK inh: qHTS Assay to Find Inhibitors of Phosphoglycerate Kinase. AID 602233, 2012. 380,000 tested, 0.043% active. Potency, µM (doses to about 57.5 µM), usual class: inhibitors. PGK/GAPDH coupled, Kinase-Glo luminescence, 60 min; also: nearly all actives have a fitted effect of over 60% in size
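Recombinant glycosomal PGK reaction used 1,3-bisphosphoglycerate generated in-well by GAPDH (100nM final) in 100mM TEA pH 7.6, 5mM MgCl2, 0.01% Tween-20. After 60 minutes at room temperature, ATP was read by Kinase-Glo Plus luminescence end-point.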
FEN1 inhibitor: qHTS Assay for the Inhibitors of Human Flap endonuclease 1 (FEN1). P39748. Recombinant FEN1 flap cleavage, fluorescence, 15 min. Potency, µM (doses to about 114 µM), most hits filed as inhibitors. 390,000 tested, 0.35% active. AID 588795, 2011; also: nearly all actives have a fitted effect of over 65% in size
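Quantitative HTS format: each compound was titrated, incubated with 10 nM nuclease for 15 min at room temperature, then challenged with flap substrate at 50 nM final. Signal change over 15 min gave concentration–effect curves.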
Pin1 inhibitor: qHTS Assay to Find Inhibitors of Pin1; Peptidyl-prolyl cis-trans isomerase NIMA-interacting 1 (Homo sapiens), Q13526; Pin1 FP peptide displacement, HiFluor488, 10 min; Potency, µM (titrated, usually from 115 µM), most hits filed as inhibitors; 390,000 tested, 0.009% active; active = well fitted inhibition curve with a large enough effect in the polarisation, with a control signal flat, not every such curve was filed as active; inconclusive = small, poorly fitted or top-dose-only effect, or effect the other way, or a change in a side signal; inactive = no such curve, though single readings can be large or run the other way; the % refers to the polarisation
Target sequence (Q13526 whole entry, looked up): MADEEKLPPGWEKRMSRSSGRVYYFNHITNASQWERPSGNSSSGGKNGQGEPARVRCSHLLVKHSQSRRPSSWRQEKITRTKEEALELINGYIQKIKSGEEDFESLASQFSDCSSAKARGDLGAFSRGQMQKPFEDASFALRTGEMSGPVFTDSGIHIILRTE
Hits are given with their value; n = inactive; u = inconclusive; x = no result shown; ! = a repeat was not active. Rows were chosen to be rich in hits. Some 0.45% of all compounds tested hit in one or more screens of this group. Unless noted, calls follow the shape of the dose curve; as a rule, active = well fitted curve in the direction sought with a large enough effect; inconclusive = small, poorly fitted or top-dose-only effect, or another doubt; inactive = no such curve, though single readings can be large; an effect the other way counts as inactive or inconclusive.

SMILES	B2AR arrestin	Chronic BCR inh	Anesthetic bind	Tb PGK inh	FEN1 inhibitor	Pin1 inhibitor
Cn1nnnc1SCC1=C(C(=O)O)N2C(=O)[C@@H](NC(=O)[C@H](O)c3ccccc3)[C@H]2SC1	n	n	n	u	u	3.2µM
CC[C@H](C)[C@@H]1NC(=O)[C@H](Cc2ccc(O)cc2)NC(=O)[C@@H](N)CSSC[C@@H](C(=O)N2CCC[C@H]2C(=O)N[C@@H](CC(C)C)C(=O)NCC(N)=O)NC(=O)[C@H](CC(N)=O)NC(=O)[C@H](CCC(N)=O)NC1=O	x	x	n	x	x	x
Cc1ccc(C)c(N/C(N)=N/c2nc(C)cc(C)n2)c1	n	n	n	n	50µM	n
CCOC(=O)C1=C(C)c2ccccc2N(C(=O)OC)C1(C)C(=O)OCC (stereo not given)	n	18µM	n	n	n	n
O=C1CCc2cc(S(=O)(=O)Nc3cc(F)cc(Cl)c3)c(F)cc2N1	x	x	x	x	x	n
O=C(N/N=C/c1ccc(-c2ccc(S(=O)(=O)Nc3ncccn3)cc2)o1)c1cc2ccccc2cc1O	n	u	n	u	16µM	u
O=c1c2ccccc2sc2ccc(NCCCN3CCOCC3)cc12	x	x	x	n	45µM	u
C1=Cc2ccccc2/C1=C\c1ccc(/C=C2\C=Cc3ccccc32)cc1	x	x	x	x	n	x
Cc1ccc(NC(=O)CN2C(=O)S/C(=C\c3ccc(-c4cccc(C(=O)O)c4C)o3)C2=O)cc1C	n	n	n	u	50µM	u
COC(=O)C1CCN(C(=O)c2cc(-c3ccco3)nc3ccccc23)CC1	n	n	x	u	40µM	x
Cc1c2c(c(O)c3c(O)cccc13)C(=O)O[C@H]2C1C(N(C)C)C(O)=C(C(N)=O)C(=O)[C@H]1O (stereo not given in full)	x	x	n	x	x	x
COc1cc(SSc2cc(OC)cc([N+](=O)[O-])c2N)c(N)c([N+](=O)[O-])c1	14µM	u	n	x	u	n
COc1cc2nc(N3CCN(c4cc(C)ccc4C)CC3)nc(N)c2cc1OC	n	u	u	n	n	n
O=C1CN(C(=O)COC(=O)c2ccco2)c2ccccc2N1	n	n	x	n	n	n
Cc1cc2c(s1)c1cnn(Cc3c(Cl)cccc3Br)c(=O)c1n2C	x	x	x	x	x	n
COc1cccc(NC(=O)C(OC(=O)CNC(=O)c2ccccc2)c2ccccc2)c1 (stereo not given)	x	x	x	x	x	n
C=C(/C=C/c1ccc(N(C)C)cc1)c1nc2ccccc2s1	x	x	x	x	25µM	x
CCSc1nnc2ccc(-c3ccc(OC)c(OC)c3)nn12	n	7.9µM	n	n	n	n
COc1cccc(N2C(=O)c3ccccc3C2=O)c1	x	x	x	x	x	n
O=C(NCc1ccc(F)cc1)n1c(-c2ccccc2)c(P(=S)(c2ccccc2)c2ccccc2)c2ccccc21	x	x	x	x	x	n
Cc1ccc(C(=O)N2CCCCC2)cc1NC1=C(Cl)C(=O)N(Cc2ccccc2)C1=O	n	u	x	n	n	n
CCC/C(=N\NC(=O)CNC(=O)c1ccc(Cl)cc1)c1ccccc1	n	n	16µM	n	n	n
O=C(O)C1Nc2c(O)cccc2C2C=CCC12 (stereo not given)	n	n	n	u	40µM	x
CC(=O)Nc1cccc(S(=O)(=O)N2CCCN(S(=O)(=O)c3ccc4c(c3)OCCO4)CC2)c1	x	x	x	x	x	n
O=C(O)CN1C(=O)/C(=C\c2cn(-c3ccccc3)nc2-c2ccccc2)SC1=S	n	n	n	n	u	43µM
SMILES	B2AR arrestin	Chronic BCR inh	Anesthetic bind	Tb PGK inh	FEN1 inhibitor	Pin1 inhibitor
O=c1c2c(-c3ccccc3)csc2ncn1/N=C/c1cn(-c2ccccc2)nc1-c1cccs1	x	x	x	x	n	n
O=C1C=CC(=O)c2c(O)c(CO)c(CO)c(O)c21	x	x	x	8.9µM	16µM	x
CCCCCCCCCCCC[n+]1ccc(C)c2ccccc21	x	x	x	x	35µM	x
CC(=O)Oc1cc2cccc(OC(C)=O)c(=O)c2c(OC(C)=O)c1OC(C)=O	n	n	n	u	1.1µM	u
C/C(N)=C(/C#N)C(=O)COC(=O)CSc1ccccc1	n	n	n	n	n	n
COc1cc2sc3cc(NCCCN4CCOCC4)ccc3c(=O)c2cc1OC	n	u	x	n	u	u
CCC(=O)N1CCc2cc(Br)cc(S(=O)(=O)N3CCCC(C(=O)NCc4ccccc4)C3)c21 (stereo not given)	x	x	n	n	79µM	u
O=C(c1ccco1)N1CCN(C(=O)c2cc(-c3ccncc3)nc3ccc(Br)cc23)CC1	x	x	x	n	n	u
C/C(N)=C(/C#N)C(=O)COC(=O)C1CCC(C(C)(C)C)CC1 (stereo not given)	n	n	35µM	n	u	n
CCOc1ccccc1N=NC1C(=O)N(C(N)=S)N=C1C (stereo not given)	1.1µM	u	n	n	n	n
CCN1/C(=C/c2cccc[n+]2C)Sc2ccc(OC)cc21	n	n	n	n	u	n
COc1cc2c(cc1OC)-c1cc(Nc3ccc(F)cc3)nc(=O)n1CC2	n	u	n	n	n	u
Cc1c([S+](=O)([O-])N2CCN([S+](=O)([O-])c3c(F)cccc3F)CC2)sc2ccc(Cl)cc12	x	x	x	x	x	n
Nc1ccc2oc(=O)ccc2c1I	x	x	n	x	x	x
COc1ccc(O)c(C2Nc3ccccc3C(=O)N2Cc2ccccc2)c1 (stereo not given)	x	x	x	x	x	n
COc1cc(F)cc(F)c1[S+](=O)([O-])N1CCN([S+](=O)([O-])c2ccc3c(c2)OCCO3)CC1	x	x	x	x	x	n
O=C1CCc2cc(S(=O)(=O)Nc3cccc4ccccc34)ccc2N1	x	x	x	x	x	n
O=c1cc(-c2cccc(F)c2)[nH]c2ccccc12	n	21µM	n	n	n	n
O=C(Cn1cnc2sc(-c3ccccc3)cc2c1=O)NCc1ccccc1	n	u	n	n	n	u
COc1ccc(OC)c(-c2c3cc(O)c(=O)cc-3oc3cc(O)c(O)cc23)c1	n	u	n	u	13µM	u
Cc1ccc(NS(=O)(=O)c2cc3c(cc2N(C)C)CCC(=O)N3)cc1C	x	x	x	x	x	n
COc1ccc(Cl)cc1NC(=O)c1c(NCc2sccc2C)sc2c1CCCC2	x	n	n	n	79µM	n
N#Cc1ccccc1NC(=O)CSC1=Nc2ccccc2C2CC=NN12 (stereo not given)	n	20µM	n	n	n	n

Source: PubChem
